# Assay results published in PubChem BioAssay (NCATS).
# Where “and” joins values, the source holds several entries; their conditions need not be identical. Equal entries are not always repeated. Inconclusive results are not listed. A call without a number means that no potency is given here. A number with no mark means an inactive call. Calls of active or inactive are those of the source. Unless noted, calls come from the whole dose curve; as a rule, active = well fitted curve in the direction sought with a large enough effect; inconclusive = small, poorly fitted or top-dose-only effect, or another doubt; inactive = no such curve, though single readings can be large; an effect the other way counts as inactive or inconclusive.
# Legend:
# [1] = target: Cellular tumor antigen p53 (Homo sapiens) (UniProt P04637); assay: Primary qHTS for small molecule compounds that upregulate eGFP-tagged delta133p53alpha (in N-terminal) cells. (AID 2060322); settings: NCI-H358 eGFP-delta133p53alpha fluorescence, 24 h; activation: hits give high values; note: nearly all actives have a fitted effect of over 75% in size;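 for activation: cells pre-induced with doxycycline then dosed without doxycycline; series mostly up to about 56 µM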
# In short: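 NCI-H358 cells pre-induced 24 h with 10 ng/ml doxycycline for eGFP-delta133p53alpha, plated dox-free and exposed 24 h at 37C to titrated compounds. Fixed, Hoechst-stained; gated GFP peak intensity by laser scanning cytometry, normalized to DMSO (0%) and 57.5 uM 5-azacytidine (100%).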
# [2] = target: Aldehyde dehydrogenase, mitochondrial (Homo sapiens) (UniProt P05091); assay: qHTS for Inhibitors of the Aldehyde Dehydrogenase Family (ALDH2) Confirmatory screens (AID 2061303; active = well fitted inhibition curve with a large enough effect; title and protocol of this record describe different tests; note: nearly all actives have a fitted effect of over 45% in size)
# [3] = qHTS for Inhibitors of the Aldehyde Dehydrogenase Family (ALDH1A2, ALDH1A3, ALDH2, ALDH3A1) (AID 2061307); note: nearly all actives have a fitted effect of over 50% in size; for potency: test system not described further here
# [4] = target: Aldehyde dehydrogenase, mitochondrial (Homo sapiens) (UniProt P05091); assay: qHTS for Inhibitors of the Aldehyde Dehydrogenase Family (ALDH2) Primary screen (AID 2061308); note: nearly all actives have a fitted effect of over 55% in size
# [5] = target: Retinaldehyde dehydrogenase 3 (Homo sapiens) (UniProt P47895); assay: qHTS for Inhibitors of the Aldehyde Dehydrogenase Family (ALDH1A3) Confirmatory screens (AID 2061311); note: nearly all actives have a fitted effect of over 60% in size
# [6] = target: Retinal dehydrogenase 2 (Homo sapiens) (UniProt O94788); assay: qHTS for Inhibitors of the Aldehyde Dehydrogenase Family (ALDH1A2) Confirmation screens (AID 2061314); note: nearly all actives have a fitted effect of over 65% in size
# [7] = target: Retinaldehyde dehydrogenase 3 (Homo sapiens) (UniProt P47895); assay: qHTS for Inhibitors of the Aldehyde Dehydrogenase Family (ALDH1A3) Primary screen (AID 2061315)
# [8] = target: Aldehyde dehydrogenase 1A1 (Homo sapiens) (UniProt P00352); assay: qHTS for Inhibitors of the Aldehyde Dehydrogenase Family (ALDH1A1) Confirmatory screens (AID 2061316); note: nearly all actives have a fitted effect of over 65% in size
# [9] = target: Retinaldehyde dehydrogenase 3 (Homo sapiens) (UniProt P47895); assay: qHTS for Inhibitors of the Aldehyde Dehydrogenase Family (ALDH1A3) Validation screen (AID 2061312); note: nearly all actives have a fitted effect of over 45% in size
# [10] = BET inhibitor-based combinations targeting novel dependencies in MECOM-rearranged (r) AML: UCSD-AML1 cell line (AID 2202235); note: nearly all actives have a fitted effect of over 40% in size
# In short: (§1)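 Normalized to DMSO and empty-well controls, the luminescence data from CellTiter-Glo after 48 hr drug exposure were fitted across 11 concentrations. Reported metrics are area under the dose-response curve and its Z-transformed form.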
# [11] = BET inhibitor-based combinations targeting novel dependencies in MECOM-rearranged (r) AML: AML-191 cell line (AID 2202236; note: nearly all actives have a fitted effect of over 35% in size)
# In short: (§2)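 Here, 11-point titrations of each agent were applied to 500 seeded cells and incubated 48 hr; CellTiter-Glo signal, scaled against DMSO and empty wells, was integrated as AUC, then Z-scored within the individual line.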
# [12] = BET inhibitor-based combinations targeting novel dependencies in MECOM-rearranged (r) AML: SET-2 cell line (AID 2202231); settings: SET-2 AML cells viability, CellTiter-Glo luminescence, 48 h; viability: hits give low values, concentration not given here; note: nearly all actives have a fitted effect of over 35% in size
# In short: as §2
# [13] = BET inhibitor-based combinations targeting novel dependencies in MECOM-rearranged (r) AML: OCI-AML3 cell line (AID 2202232); settings: Potency: OCI-AML3 viability; note: nearly all actives have a fitted effect of over 35% in size
# In short: as §2
# [14] = BET inhibitor-based combinations targeting novel dependencies in MECOM-rearranged (r) AML: MV-4-11 cell line (AID 2202233); note: nearly all actives have a fitted effect of over 45% in size
# In short: as §1
# [15] = BET inhibitor-based combinations targeting novel dependencies in MECOM-rearranged (r) AML: HNT-34 cell line (AID 2202234); note: nearly all actives have a fitted effect of over 35% in size
# In short: as §1
# [16] = BET inhibitor-based combinations targeting novel dependencies in MECOM-rearranged (r) AML: AML-194 cell line (AID 2202237; note: nearly all actives have a fitted effect of over 40% in size)
# In short: as §2
# Potency is the fitted concentration of half-maximal effect.
# Cellular tumor antigen p53 (Homo sapiens), sequence (P04637 whole entry, looked up): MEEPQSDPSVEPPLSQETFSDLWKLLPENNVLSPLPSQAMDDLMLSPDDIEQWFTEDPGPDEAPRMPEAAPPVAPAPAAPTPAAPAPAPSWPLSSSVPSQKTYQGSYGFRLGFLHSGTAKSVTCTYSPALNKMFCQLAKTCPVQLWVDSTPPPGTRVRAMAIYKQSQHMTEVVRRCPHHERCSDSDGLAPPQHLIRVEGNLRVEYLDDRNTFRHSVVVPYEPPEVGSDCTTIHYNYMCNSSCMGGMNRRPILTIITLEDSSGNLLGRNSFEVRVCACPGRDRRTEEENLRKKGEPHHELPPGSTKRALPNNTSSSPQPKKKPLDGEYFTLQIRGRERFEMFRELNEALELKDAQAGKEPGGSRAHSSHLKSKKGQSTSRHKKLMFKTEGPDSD
compound,measurement,setting,value
Cc1cc(Cl)ccc1COc1ccnn1-c1cc(C(=O)O)ccn1,activation,[1],5.67%
same,Potency,[2],inactive
same,Potency,[3],inactive
same,Potency,[4],inactive
same,Potency,[5],inactive
same,Potency,[6],inactive
same,Potency,[7],inactive
O=C(NCCN1CCN(c2cccc3ccc(O)cc23)CC1)c1ccc(F)cc1,activation,[1],-8.04%
same,Potency,[2],inactive
same,Potency,[3],15.8 µM (active)
same,Potency,[4],inactive
same,Potency,[5],5.04 µM (active)
same,Potency,[6],inactive
same,Potency,[8],10.1 µM (active)
Cc1cn(C[C@H](N)C(=O)O)c(=O)n(Cc2ccsc2C(=O)O)c1=O,activation,[1],15.3%
same,Potency,[2],inactive
same,Potency,[3],inactive
same,Potency,[4],inactive
same,Potency,[5],inactive
same,Potency,[9],12.6 µM (active)
same,Potency,[7],inactive
same,Potency,[8],inactive
O=C(O)c1ccc(N2C(=O)/C(=C/c3ccc(-c4ccc([N+](=O)[O-])cc4)o3)C=C2c2ccccc2)cc1,activation,[1],24.3%
same,Potency,[2],1.59 µM (active)
same,Potency,[3],11.3 µM (active)
same,Potency,[4],3.98 µM (active)
same,Potency,[5],20.1 µM (active)
same,Potency,[6],5.65 µM (active)
same,Potency,[8],3.18 µM (active)
O=C(O)c1cccc(-c2noc(-c3ccccc3F)n2)c1,activation,[1],19.2% and 2.33% and 1.9%
same,Potency,[2],inactive
same,Potency,[3],0.302 µM (active)
same,Potency,[4],inactive
same,Potency,[5],0.159 µM (active)
same,Potency,[6],inactive
same,Potency,[7],0.316 µM (active)
same,Potency,[10],18.6 µM (active)
same,Potency,[11],20.9 µM (active)
CC(O)(C#Cc1ccc2c(c1)N(c1nc(N)ncc1Cl)CC2)c1nccs1 (stereo not drawn),activation,[1],-1.22%
same,Potency,[2],inactive
same,Potency,[3],inactive
same,Potency,[4],inactive
same,Potency,[5],inactive
same,Potency,[6],inactive
same,Potency,[7],inactive
same,Potency,[10],inactive
O=C(c1cccc(Cl)c1F)N1CCN(Cc2cccc(Nc3nccs3)n2)CC1,activation,[1],23.9%
same,Potency,[2],inactive
same,Potency,[3],inactive
same,Potency,[4],inactive
same,Potency,[5],35.5 µM (active)
same,Potency,[7],inactive
COC(=O)[C@]1(Cc2ccc(O)c(CC=C(C)C)c2)OC(=O)C(O)=C1c1ccc(O)cc1,activation,[1],1.53%
same,Potency,[2],inactive
same,Potency,[3],inactive
same,Potency,[4],inactive
same,Potency,[5],12.3 µM (active)
same,Potency,[6],inactive
N#Cc1ccc(-c2cnc3[nH]cc(NC(=O)c4cccnc4)c3c2)cc1,activation,[1],-4.46%
same,Potency,[2],3.57 µM (active)
same,Potency,[3],1.59 µM (active)
same,Potency,[4],inactive
same,Potency,[5],3.16 µM (active)
same,Potency,[6],2.83 µM (active)
same,Potency,[7],inactive
same,Potency,[8],12.7 µM (active)
Clc1cccc(COc2cncc(N3CCNCC3)n2)c1,activation,[1],14.8%
same,Potency,[2],inactive
same,Potency,[3],inactive
same,Potency,[4],inactive
same,Potency,[5],inactive
same,Potency,[6],inactive
same,Potency,[7],inactive
same,Potency,[8],inactive
O=C(CCl)Nc1cccc(NC2=NS(=O)(=O)c3ccccc32)c1,Potency,[1],26.9 µM (active)
same,Potency,[2],inactive
same,Potency,[3],inactive
same,Potency,[4],inactive
same,Potency,[5],inactive
same,Potency,[6],1.01 µM (active)
same,Potency,[7],inactive
same,Potency,[8],12.7 µM (active)
same,Potency,[12],26.3 µM (active)
same,Potency,[13],10.5 µM (active)
same,Potency,[14],16.6 µM (active)
same,Potency,[15],5.25 µM (active)
same,Potency,[11],8.33 µM (active)
same,Potency,[16],13.2 µM (active)
NC(=O)[C@H]1CCS[C@@H]2C[C@]3(CCCN3C(=O)Cc3ccc(NC(=O)COc4ccc(Cl)cc4Cl)cc3)C(=O)N12,activation,[1],19%
same,Potency,[2],inactive
same,Potency,[3],inactive
same,Potency,[4],inactive
same,Potency,[5],inactive
same,Potency,[9],inactive
same,Potency,[6],inactive
same,Potency,[7],inactive
same,Potency,[8],inactive
same,Potency,[12],14.8 µM (active)
same,Potency,[13],9.34 µM (active)
same,Potency,[14],7.42 µM (active)
same,Potency,[10],7.42 µM (active)
same,Potency,[11],5.25 µM (active)
same,Potency,[16],6.61 µM (active)
CC(C)(CC(=O)N1CCCC1)NCC(=O)N1C[C@@H](F)C[C@H]1C#N,activation,[1],0.333%
same,Potency,[2],inactive
same,Potency,[3],inactive
same,Potency,[4],inactive
same,Potency,[5],inactive
same,Potency,[6],inactive
same,Potency,[7],inactive
same,Potency,[8],inactive
Cc1ccc(S(=O)(=O)c2ccc([N+](=O)[O-])o2)cc1,Potency,[1],8.49 µM (active)
same,Potency,[2],1.59 µM (active)
same,Potency,[3],0.708 µM (active)
same,Potency,[4],0.562 µM (active)
same,Potency,[5],11.2 µM (active)
same,Potency,[9],1.41 µM (active)
same,Potency,[6],3.98 µM (active)
same,Potency,[8],0.504 µM (active)
CCOC(=O)[C@H](CCc1ccccc1)N[C@@H](C)C(=O)N1C(=O)N(C)C[C@H]1C(=O)O,activation,[1],12.6% and 0.333%
same,Potency,[2],inactive
same,Potency,[3],inactive
same,Potency,[4],inactive
same,Potency,[5],inactive
same,Potency,[6],inactive
same,Potency,[7],inactive
same,Potency,[8],inactive
CCNC(=O)OC1CCN(c2nncc3cc(OC)c(OC)cc23)CC1,activation,[1],-7.67%
same,Potency,[2],inactive
same,Potency,[3],inactive
same,Potency,[4],inactive
same,Potency,[5],inactive
same,Potency,[6],inactive
same,Potency,[7],inactive
same,Potency,[8],inactive
Cc1onc(-c2c(Cl)cccc2Cl)c1C(=O)N[C@@H]1C(=O)N2[C@@H]1SC(C)(C)[C@@H]2C(=O)O,activation,[1],-9.21% and 6.21%
same,Potency,[2],inactive
same,Potency,[3],inactive
same,Potency,[4],inactive
same,Potency,[5],inactive
same,Potency,[9],inactive
same,Potency,[7],inactive
same,Potency,[8],inactive
N#Cc1ccc(O[C@@H]2c3ccccc3C[C@H]2N2CCC[C@@H](N)C2)c(Cl)c1,Potency,[1],30.1 µM (active)
same,Potency,[2],inactive
same,Potency,[3],inactive
same,Potency,[4],inactive
same,Potency,[5],inactive
same,Potency,[6],inactive
same,Potency,[7],inactive
C=C1C(=O)O[C@H]2C[C@@H](C)[C@@H]3CCC(=O)[C@@]3(C)C[C@H]12,Potency,[1],10.7 µM (active)
same,Potency,[2],inactive
same,Potency,[3],20.1 µM (active)
same,Potency,[4],inactive
same,Potency,[5],14.2 µM (active)
same,Potency,[6],inactive
same,Potency,[7],inactive
same,Potency,[8],inactive
